# Source: PubChem BioAssay AID1272365 (Small Molecule Screening Facility, UW Madison, 2018)
# Where “and” joins values, the source holds several entries; their conditions need not be identical. Identical values can stand only once. In all, about 430,000 compounds went through this assay and about 2,600 (0.6%) were called active. Cut-off read from the data, not from the text of the source: active = inhibition mostly above about 37% (no sharp cut-off); inactive = mostly below about 20%. This excerpt belongs to a sample that is enriched for actives.
# Tested on: PriA–SSB C-terminal tail interaction (Klebsiella pneumoniae)
# Experiment: inhibitors of Klebsiella pneumoniae PriA binding to SSB C-terminal tail, primary screen, biochemical, AlphaScreen (AID 1272365);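 note: plate controls were negative control peptide for no effect and reference peptide for full effect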
# Settings: AlphaScreen SSBct-PriA binding, biotinylated peptide; at 33 µM, stronger effect = higher value
row,SMILES,inhibition
1,Cc1cc(=O)n(CC(=O)Nc2ccc(C(F)(F)F)cc2)c(-c2ccncc2)n1,-28% (inactive)
2,COc1ncc(NC(=O)c2snnc2C)cn1,1% (inactive)
3,Cc1ccc(NS(=O)(=O)c2ccc(F)cc2)nc1,-0.76% (inactive)
4,CCN(CC)c1ccc(C=NNC(=O)c2c[nH]c3ccccc23)cc1,16.7% (inactive)
5,COC(=O)c1ccc(NC(=O)C2CCCN(c3ccc(-c4ccc(F)cc4)nn3)C2)cc1 (centres undefined),-17% (inactive)
6,CCn1cc(NC(=O)N2CCCc3ccccc32)c2ccccc21,2% (inactive)
7,COc1ccccc1CCNC(=O)C(=O)NC[C@@H](c1ccco1)N1CCc2ccccc21,8% (inactive)
8,O=C(c1ccc(N2CCCCC2)nn1)N(Cc1ccccc1)c1ccccn1,-19% (inactive)
9,CC(C)CC(COCc1ccc(Cl)cc1)N1CCN(C(=O)c2ccc(C(F)(F)F)cc2)CCC1=O (centres undefined),-5.16% (inactive)
10,Cc1ccc(S(=O)(=O)c2c(N)n(N=Cc3ccco3)c3nc4ccccc4nc23)cc1,11% (inactive)
11,NC(=O)c1ccccc1NC(=O)c1cccn(Cc2cccc(F)c2)c1=O,4% (inactive)
12,Cc1cc(F)ccc1S(=O)(=O)N1CCCOC1CNC(=O)C(=O)NCCC1=CCCCC1 (centres undefined),2.41% (inactive)
13,O=C(Nc1nnc(C2CC2)s1)c1ccccn1,90.3% (active)
14,CC(=NNC(=O)c1ccc(F)cc1)c1ccccn1,-1.36% (inactive)
15,O=C(CC1(n2cccc2)CCOCC1)Nc1nc(-c2ccccn2)cs1,109% (active)
16,Cc1ccc(C(=O)NC(=S)NCc2cccnc2)cc1,46.3% (active)
17,O=C(NCC#CCOc1ccc2c(c1)OCO2)Nc1ccccc1C(F)(F)F,-21% (inactive)
18,N#CCSc1ncc(-c2ccc(Br)cc2)n1-c1ccc(F)cc1,7% (inactive)
19,CCSc1ccc(C(=O)Nc2sc(-c3ccccc3)cc2C(N)=O)cc1,-22% (inactive)
20,O=C(Nc1cnc(-n2ccnc2)nc1)c1ccccc1Cl,-6% (inactive)
21,Cc1ccc(SCCC(=O)Nc2nc(-c3ccc4c(c3)OCCO4)cs2)cc1,8% (inactive)
22,O=C(CN1CC(=O)Oc2ccccc21)OCC(=O)c1ccc(Cl)c(Cl)c1,93.6% (active)
23,COC(=O)c1sccc1S(=O)(=O)N1C2CCCC1COC2,-5% (inactive)
24,O=C(C1CCCC1)N1CCc2ccc(NS(=O)(=O)CCc3ccccc3)cc21,5% (inactive)

row,SMILES,inhibition
1,CCOC(=O)CNC(=O)NC1CC(=O)N(c2ccccc2)C1 (centres undefined),32% (inactive)
2,O=C(COc1ccccc1[N+](=O)[O-])NC1CC1,-0.67% (inactive)
3,CN(C)CCCN(C(=O)c1ccccc1)c1nc2c(F)cc(F)cc2s1,5% (inactive)
4,Cc1cc(C)n(-c2nc(O)cc(=O)[nH]2)n1,5.59% (inactive)
5,CCCCOc1ccc(C(=O)Nc2ccc3c(c2)C(=O)N(C)C3=O)cc1,-4% (inactive)
6,O=C(Nc1ccccc1)N1CCC(c2nnc(C3CC3)s2)CC1,-7% (inactive)
7,Cc1cccc(N=C2NN=C(c3c[nH]c4ccccc34)CS2)c1,48.7% (active)
8,Cc1cccc(-n2cc(-c3ccccc3)c3c(Nc4ccc(Oc5ccc(Cl)cc5)cc4)ncnc32)c1,-17% (inactive)
9,Cc1cccc(CCNS(=O)(=O)c2ccc(S(=O)(=O)NC3CCCC3)cc2)c1,-8.63% (inactive)
10,CCOC(=O)c1ccc(NNC(C)=O)c([N+](=O)[O-])c1,3.85% (inactive)
11,O=C(c1ccc(-c2cccs2)cc1)N1CC(Oc2nccs2)C1,-9% (inactive)
12,CS(=O)(=O)Nc1c(Cl)c(Cl)c(Cl)c(Cl)c1Cl,3% (inactive)
13,Cc1cc(NC(=O)CSc2nnc(C)c3cnn(-c4ccc(F)cc4)c23)no1,-7% (inactive) and -11% (inactive)
14,CC(=O)Nc1ccc(OCC(O)CN(c2ccc(C)cc2)S(C)(=O)=O)cc1 (centres undefined),-18% (inactive)
15,N#CC1=C(N)Oc2c(ccc3cccnc23)C1c1ccncc1 (centres undefined),65.3% (active)
16,O=C(Nc1nc(-c2ccccn2)cs1)c1ccc(-c2ccccc2)cc1,-19% (inactive)
17,COC(=O)c1ccccc1NC(=O)c1snnc1C,-11% (inactive)
18,COc1ccc(NC(=O)COC(=O)Cn2c(C)nc3ccccc32)cc1OC,-8.33% (inactive)
19,CN(C)CCN(C(=O)CCOc1ccccc1)c1nc2cc3c(cc2s1)OCO3,7% (inactive)
20,COc1ccc(NC(=O)CCSc2ccc(C)cc2)c([N+](=O)[O-])c1,62% (active)
21,Cc1cc(OCC(=O)NC2CCN(C)CC2)ccc1[N+](=O)[O-],-23% (inactive)
22,O=C(NN=Cc1cccc2ccccc12)c1cccnc1,-10.5% (inactive)
23,Oc1ccc(C=NNC(=S)Nc2cccnc2)c(O)c1O,100% (active)
24,CCc1ccc(S(=O)(=O)NCC(O)COc2ccc(OC)cc2)cc1 (centres undefined),-7.77% (inactive)

row,SMILES,inhibition
1,c1ccc(Cc2nnc(-c3ccc4c(c3)OCCO4)o2)cc1,-10% (inactive)
2,COc1ccc(NC(=O)NCC(c2ccc3c(c2)CCCN3C)N2CCCC2)cc1OC (centres undefined),25% (inactive)
3,Cc1ccc(C)c(CSc2nnc3n(C)c(=O)c4ccc(C(=O)NC5CCCC5)cc4n23)c1,0% (inactive)
4,Cc1ccc(NC(=O)Cc2csc(SCC(=O)c3ccc4c(c3)OCO4)n2)cc1F,0% (inactive)
5,Cc1onc(-c2ccccc2Cl)c1C(=O)NCCn1ccc2ccccc21,5% (inactive) and 69.4% (active)
6,O=C(c1cccc(Oc2ncccn2)c1)N1CCCC1,-8% (inactive)
7,O=S(=O)(c1ccccc1F)N1CCN(c2cnnc(N3CCCC3)c2)CC1,0% (inactive)
8,Cc1cc([N+](=O)[O-])c(N2CCC[C@@H]2C(=O)O)c([N+](=O)[O-])c1,-16.2% (inactive)
9,COc1ccc(C(=O)NN=C(c2ccccc2)c2ccccn2)cc1,-7.73% (inactive)
10,C=C1Cn2c(nnc2-c2ccc(Br)cc2)S1,97% (active)
11,COc1ccc(C)cc1NC(=O)Cc1cc(=O)[nH]c(SCc2ccc(F)cc2)n1,-4% (inactive)
12,COc1cc(C(CCN2CCN(c3ccccc3)CC2)c2c(OC)cc(OC)c3ccc(=O)oc23)cc(OC)c1OC (centres undefined),-0.54% (inactive)
13,O=C(NCc1cncc(-c2cccs2)c1)c1ccc2ncsc2c1,-4% (inactive)
14,Cc1ccc(NC(=O)C(=O)NCC(c2ccc(F)cc2)N2CCN(C)CC2)cc1Cl (centres undefined),-4% (inactive)
15,CC(C)c1cc(=O)n(CC(=O)Nc2ccccc2C#N)cn1,-2% (inactive)
16,O=C(CN1C(=O)COc2ccccc21)Nc1ccc(F)cc1,48.3% (active)
17,CCOC(=O)c1sc(NC(=O)CSc2nnc(CNC(=O)c3ccc(Cl)cc3Cl)n2C)c(C(=O)OCC)c1C,5% (inactive) and -12% (inactive)
18,O=S(=O)(Nc1ccc2[nH]ncc2c1)c1ccccc1Cl,1.19% (inactive)
19,COc1cccc2sc(N(CCCN(C)C)C(=O)c3ccc(F)cc3)nc12,-18% (inactive)
20,COC(=O)c1ccc2c(=O)n(CCCC(=O)NCc3cccs3)c(=S)[nH]c2c1,-3% (inactive)
21,COCCNC(=O)NC[C@H]1CCCN1c1ccccc1,6% (inactive)
22,CC(C)C(NC(=O)c1ccc([N+](=O)[O-])cc1)c1nc2ccccc2[nH]1 (centres undefined),-6% (inactive)
23,O=C(OCC(=O)N1CCc2ccccc21)c1ccc([N+](=O)[O-])cc1,-10.4% (inactive)
24,O=C(CN1C(=O)C2C3C=CC(C3)C2C1=O)Nc1nc(-c2ccccn2)cs1 (centres undefined),84.8% (active)

row,SMILES,inhibition
1,CCCn1c(=N)n(CC(=O)c2ccc(Cl)c(Cl)c2)c2ccccc21,-3.72% (inactive)
2,CC(C)(CC(=O)NCc1ccc(F)cc1)CC1=NS(=O)(=O)c2ccccc2N1,-14% (inactive)
3,O=C(Nc1nc2ccccc2s1)C(=O)NC1CC1,3% (inactive)
4,COc1ccccc1CCNC(=O)CSc1ccc(-c2ccccn2)nn1,81.7% (active)
5,NC(=NOC(=O)C1CCCCC1)c1ccc(Br)cc1,-26.4% (inactive)
6,Cc1cnc2n(c1=O)C[C@H](C(=O)Nc1ccc(OC(F)(F)F)cc1)CS2,-1% (inactive)
7,O=C(NCCCn1ccnc1)c1cc(-c2ccccc2)on1,2.55% (inactive)
8,Nc1cncc2cccnc12,-8% (inactive)
9,COc1cc(N2CCN(C(=O)Nc3ccc(F)c(Cl)c3)CC2)nc(C)n1,-8% (inactive)
10,O=C(NCCn1ccnc1-c1ncccn1)NCc1cccs1,71% (active)
11,Cc1cccc(C(=O)Nc2nnc(Cc3c[nH]c4ccccc34)s2)c1,6.73% (inactive)
12,Clc1cccc(N=C2NN=C(c3ccc4c(c3)OCCO4)CS2)c1,44.3% (active)
13,CS(=O)(=O)N1CCCCC1C(=O)Nc1nc(-c2ccccn2)cs1 (centres undefined),79% (active)
14,CCC1SC(=S)N(C)C1=O (centres undefined),-17% (inactive)
15,O=C(NC[C@]1(O)CCc2ccccc21)c1ccccc1F,-14% (inactive)
16,O=S(=O)(Nc1ccc(Nc2ccc(-n3cccn3)nn2)cc1)c1ccccc1Cl,100% (active)
17,CCCCOCCCn1c(NS(=O)(=O)c2ccccc2)c(S(=O)(=O)c2ccc(C)cc2)c2nc3ccccc3nc21,67.3% (active)
18,COc1cc([N+](=O)[O-])cc(C=NNC(=O)c2ccc(C)nc2)c1O,79.7% (inactive)
19,CCSc1ccccc1C(=O)N1CCN(c2ccc(-c3ccccn3)nn2)CC1,161% (active)
20,Cc1ccc2cc(C)c(N3CCC(C)CC3)nc2c1,-34.6% (inactive)
21,COC(=O)c1ccc(C=NNC(=O)CNc2cccc(C)c2)cc1,-5.68% (inactive)
22,O=C(c1cc(Cl)cc(Cl)c1)N1CCC(=O)N(C(COCc2ccccc2)Cc2ccccc2)CC1 (centres undefined),44.6% (active)
